40 compounds from PubChem BioAssay (Tox21) can be followed below.

Molecules are shown by their SMILES. Inconclusive results are not listed. Calls of active or inactive are those of the source. Calls follow the shape of the dose curve; as a rule, active = well fitted cell-killing curve with a large enough effect in the repeat runs; inconclusive = weak or mixed curves, or effect the other way; inactive = no such curve, though single readings can be large or run the other way.
% is scaled to controls: 0 for no effect and ±100 for the full control effect.

The assay is described as follows: qHTS assay to identify small molecule agonists of the RXR signaling pathway - cell viability counter screen (AID 1159529). Also: nearly all actives have a fitted effect of over 50% in size. Particulars: RXR-alpha-bla HEK293T viability, CellTiter-Glo, 16 h; series mostly up to 76.8 µM; activity change, negative = cytotoxicity: at the top concentration. The text has this:
National Center for Advancing Translational Sciences [NCATS]
NIH Chemical Genomics Center [NCGC]
U.S. Environmental Protection Agency [EPA]
National Institutes of Environmental Health Sciences [NIEHS]
National Toxicology Program [NTP]
U.S. Food and Drug Administration [FDA]
The Retinoid X receptor (RXR), a nuclear hormone receptor expressed in liver, spleen, placenta, epidermis, central nervous system. These receptors are able to form homo and heterodimers with other nuclear receptors and due to this heterodimerizing ability, RXR functions as master regulators producing diverse physiological effects. Three subtypes of RXR exist; alpha, beta and gamma. Retinoid X receptor alpha (RXR-alpha) has potential roles in metabolic signaling pathways, skin alopecia, dermal cysts, cardiac development, insulin sensitization etc. Therefore screening environmental chemicals on RXR-alpha signaling can be used for the studies focused on such therapeutic applications. For quantification of RXR-alpha ligands signaling, GeneBLAzer RXR alpha-UAS-bla HEK 293T (Life Technologies, Carlsbad, CA) cells containing a beta-lactamase reporter-gene under control of Retinoid X receptor-alpha response element were used to screen Tox21 10K library. The cytotoxicity of the Tox21 compound library against the RXR-alpha HEK 293T cell line was tested in parallel by measuring cell viability using CellTiter-Glo assay (Promega Corporation, Madison, WI) in the same wells.
Tox21 Assay Protocol Summary:
RXR-alpha HEK 293T cells were dispensed at 2,000 cells/6 uL of assay medium containing 2% charcoal-stripped FBS using a Multidrop Combi (ThermoFisher Scientific, Waltham, MA) dispenser. The assay was performed in black wall/clear-bottom 1536-well plates (Greiner Bio-One North America Inc. Monroe, NC). Tetraoctyl ammonium bromide was used as a positive control in the cytotoxicity screen. After the assay plates were incubated at 37 C and 5% CO2 for 5 hr, 23 nL of compounds dissolved in DMSO, positive control or DMSO only were transferred to the assay plate by a Pintool station (Kalypsys, San Diego, CA). The assay plates were incubated at 37 C and 5% CO2 for 16 hr. One uL of LiveBLAzer B/G FRET substrate (Life Technologies) was added using a Flying Reagent Dispenser (FRD) (Aurora Discovery, San Diego, CA) and the plates were incubated at room temperature for 2 hr. Fluorescence intensity (405 nm excitation, 460/530 nm emission) was measured using an Envision plate reader (PerkinElmer, Shelton, CT). For cytotoxicity, 4 uL/well of CellTiter-Glo reagent was added into the assay plates using an FRD. After 30 min incubation at room temperature, the luminescence intensity was measured using a ViewLux plate reader (PerkinElmer).
Background: In qHTS, concentration-response curves come from the screen itself.
On to `COC(=O)c1cccnc1`, for which the compound was classed as inactive.

Turning to `O=C1c2ccccc2CCc2ccccc21`, the result was inactive.

As for `CC(CCl)OP(=O)(OC(C)CCl)OC(C)CCl` (stereo not given), the result was inactive.

For the compound `Nc1ccc(Cl)c(N)c1`, the “activity change, negative = cytotoxicity” value is 8.91% (inactive).

Turning to `COc1ccc(CCC(C)=O)cc1`, the outcome was inactive.

Consider `CCCCCC(=O)O`, for which the compound was called inactive.

As to `CNC(=S)N(C)C`, the call was inactive.

`CCCCCCCO`: the “activity change, negative = cytotoxicity” value was 1.23% (inactive).

With `COc1ccccc1OCC(O)CO` (stereo not given), the compound was classed as inactive.

With `CCOCC(=O)O`, the compound was classed as inactive.

As to `CC(=O)Oc1ccc(C)cc1`, the result was inactive.

Turning to `C=C(C)[C@H]1CC=C(C)C(=O)C1`, the result was inactive.

As to `CCCCCCCCCCCC(=O)OC`, the call was inactive.

For `OCc1cccc(Oc2ccccc2)c1`, the compound was classed as inactive.

As to `CN1C(=O)CC[C@H]1c1cccnc1`, the compound was classed as inactive.

Regarding `CCCCCCCCCCO`, the call was inactive.

With `C=CC[N+](C)(C)CC=C`, the compound was classed as inactive.

`NCCCCCCN`: the outcome was inactive.

In the case of `CC(CCO)CC(C)(C)C` (stereo not given), the compound was called inactive.

Consider `C=CC(=O)OCCC(=O)O`, for which the result was inactive.

For the compound `N[C@H](Cc1c[nH]c2ccccc12)C(=O)O`, the outcome was inactive.

As for `O=C(O)c1cc2ccccc2cc1O`, the result was inactive.

Consider `c1ccc2c(c1)Cc1ccccc1-2`, for which the compound was classed as inactive.

`CC(C)OP(=O)(CP(=O)(OC(C)C)OC(C)C)OC(C)C`: the compound was classed as inactive.

For the compound `CN(C)c1ccc(O)c2c1C[C@H]1C[C@H]3[C@H](N(C)C)C(=O)C(C(N)=O)=C(O)[C@@]3(O)C(=O)C1=C2O`, the compound was called inactive.

For `CC(C)c1cccc(C(C)C)c1`, the compound was classed as inactive.

`CN/C(=C\[N+](=O)[O-])NCCSCc1csc(CN(C)C)n1`: the “activity change, negative = cytotoxicity” value is 12.7% [at 35.3 µM] (inactive).

`O=c1[nH]cnc2[nH]ncc12`: the “activity change, negative = cytotoxicity” value is 12.7% [at 35.3 µM] (inactive).

On to `N#Cc1ccccc1`, for which the call was inactive.

For the compound `CC(C)CCCCCCCOC(=O)CCCCC(=O)OCCCCCCCC(C)C`, the compound was classed as inactive.

For `C=C(C)CNCC`, the result was inactive.

Take `CC(C)CC(=O)CC(C)CC(C)C` (stereo not given): the call was inactive.

For the compound `O=S(=O)(O)c1ccccc1`, the call was inactive.

For `CC(=O)OC1CC(C)OC(C)O1` (stereo not given), the call was inactive.

`CCCCCCCC=O`: the result was inactive.

For the compound `c1ccc(Oc2ccccc2)cc1`, the call was inactive.

Take `C[Si]1(C)O[Si](C)(C)O[Si](C)(C)O[Si](C)(C)O1`: the call was inactive.

Take `CCO[Si](CCCN)(OCC)OCC`: the compound was called inactive.

For the compound `CCNC(=S)NCC`, the outcome was inactive.

For `CC1(C)OC[C@@H]2O[C@@]3(C(=O)O)OC(C)(C)O[C@H]3[C@@H]2O1`, the result was inactive.
